According to PubChem BioAssay AID449743 (Southern Research Specialized Biocontainment Screening …, 2010):
Entries with a potency or affinity are not part of this list. Activity calls are given as the source filed them. How the calls were made is not given here.

Assay: PhoP regulon inhibitors in Salmonella Typhi, late-stage follow-up, GFP fluorescence, round 4, purified and synthesized compounds (AID 449743)
Conditions: Salmonella Typhi PhoP-promoter GFP reporter, 4 h; series mostly up to 150 µM

Row | SMILES | outcome
1 | S=C(NCc1ccc(Cl)cc1)Nc1ccccc1Br | inactive
2 | N#Cc1ccc(CN2CCCN(C(=O)Nc3ccc(Cl)cc3)C2)cc1 | inactive
3 | S=C(NCc1ccc(Cl)cc1)Nc1ccc(I)cc1 | inactive
4 | S=C(NCc1ccc(Cl)cc1)Nc1ccccn1 | inactive
5 | S=C(NCc1ccc(Cl)cc1)NN1CCOCC1 | inactive
6 | Cc1ccccc1NC(=O)N1CCCN(Cc2ccccc2F)C1 | inactive
7 | FC(F)(F)c1ccccc1NC(=S)NCc1ccc(Cl)cc1 | inactive
8 | S=C(NCc1ccccc1)NCc1ccc(Cl)cc1 | inactive
9 | O=C(NC1CCCCC1)N1CCCN(Cc2ccccc2F)C1 | inactive
10 | O=C(Nc1ccc(Cl)cc1)N1CCN(Cc2ccccc2F)C1 | inactive
11 | S=C(NCc1ccc(Cl)cc1)Nc1cccc(Br)c1 | inactive
12 | S=C(NCc1ccc(Cl)cc1)Nc1ccncn1 | inactive
13 | CN1CCN(C(=S)NCc2ccc(Cl)cc2)CC1 | inactive
14 | S=C(NCc1ccc(Cl)cc1)NC1CCCCC1 | inactive
15 | FC(F)(F)c1ccc(NC(=S)NCc2ccc(Cl)cc2)cc1 | inactive
16 | S=C(NCc1ccc(Cl)cc1)Nc1ccccc1I | inactive
17 | S=C(NCc1ccc(Cl)cc1)NC1CCOCC1 | inactive
18 | O=C(Nc1ccc(Cl)cc1)N1CCCN(Cc2cccc(F)c2)C1 | inactive
19 | O=C(Nc1ccc(Cl)cc1)N1CCCN(Cc2cccc(Br)c2)C1 | inactive
